# From PubChem BioAssay (NCATS)
# Results filed as inconclusive are left out. A call without a number means that no potency is given here. A number with no mark means an inactive call. Active and inactive are the calls of the source. The call rests on the fitted dose curve; in most records, active means well fitted curve in the direction sought with a large enough effect; inconclusive means small, poorly fitted or top-dose-only effect, or another doubt; inactive means no such curve, though single readings can be large; an effect the other way counts as inactive or inconclusive.
# What was measured:
# [1] = biological target: Cellular tumor antigen p53 (Homo sapiens) (UniProt P04637); assay: Primary qHTS for small molecule compounds that upregulate eGFP-tagged delta133p53alpha (in N-terminal) cells. (AID 2060322); details: NCI-H358 eGFP-delta133p53alpha fluorescence, 24 h; activation: hits give high values; further: nearly all actives have a fitted effect of over 75% in size; further: potency means the concentration at half of the fitted maximal effect
# Sequence of Cellular tumor antigen p53 (Homo sapiens) (P04637 whole entry, looked up): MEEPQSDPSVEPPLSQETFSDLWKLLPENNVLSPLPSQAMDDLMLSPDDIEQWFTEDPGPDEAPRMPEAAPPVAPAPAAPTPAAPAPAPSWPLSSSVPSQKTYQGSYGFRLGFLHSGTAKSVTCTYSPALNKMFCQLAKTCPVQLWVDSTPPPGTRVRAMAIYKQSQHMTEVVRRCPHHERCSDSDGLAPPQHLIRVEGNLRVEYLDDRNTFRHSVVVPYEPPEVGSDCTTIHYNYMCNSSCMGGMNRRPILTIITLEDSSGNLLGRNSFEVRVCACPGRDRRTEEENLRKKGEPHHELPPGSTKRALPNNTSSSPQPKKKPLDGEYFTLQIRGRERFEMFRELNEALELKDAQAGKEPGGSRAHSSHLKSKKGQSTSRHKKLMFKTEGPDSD
# How it was run: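 NCI-H358 cells pre-induced 24 h with 10 ng/ml doxycycline to express N-terminal eGFP-delta133p53alpha, then dosed 24 h at 37C without doxycycline; fixed, Hoechst-stained, GFP intensity by laser scanning cytometry, normalized to DMSO (0%) and 57.5 uM 5-azacytidine (100%).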
# [2] = biological target: Aldehyde dehydrogenase, mitochondrial (Homo sapiens) (UniProt P05091); assay: qHTS for Inhibitors of the Aldehyde Dehydrogenase Family (ALDH2) Primary screen (AID 2061308); details: ALDH2 enzyme inhibition qHTS, 1536-well; series mostly up to 56 µM; further: nearly all actives have a fitted effect of over 55% in size
# [3] = biological target: Retinaldehyde dehydrogenase 3 (Homo sapiens) (UniProt P47895); assay: qHTS for Inhibitors of the Aldehyde Dehydrogenase Family (ALDH1A3) Primary screen (AID 2061315); details: ALDH inhibition qHTS; series mostly up to 56 µM
Compound,activation [1],Potency [2],Potency [3],"activity change, negative = inhibition [2]","activity change, negative = inhibition [3]",Potency [1]
CC(=O)/C=C/[C@H]1[C@](C)(O)[C@@H](O)[C@H](OC(C)=O)C2C(C)(C)CCC[C@@]21C (stereo partly drawn),-2.68%,inactive,inactive,,,
CC1CCCC(O)CCC/C=C/c2cc(OS(=O)(=O)O)cc(O)c2C(=O)O1 (stereo not drawn),-19.8%,inactive,inactive,,,
O=C(/C=C/c1ccc(O)cc1)OC[C@@]1(O)C=C[C@@H]2C(C(=O)O)=CO[C@@H](O[C@@H]3O[C@H](CO)[C@@H](O)[C@H](O)[C@H]3O)[C@@H]21,-4.46%,inactive,inactive,,,
CC(=O)O[C@@H]1[C@H](O[C@@H]2O[C@@H](CO)[C@H](O)[C@H]2O)[C@@H](O[C@@H]2O[C@@H](C)[C@H](O[C@@H]3OC[C@@H](O)[C@H](O)[C@H]3O)[C@@H](O)[C@H]2O)[C@H](OC(=O)[C@]23CCC(C)(C)C[C@H]2C2=CCC4[C@@]5(C)CC[C@H](O[C@@H]6O[C@H](C(=O)O)[C@@H](O)[C@H](O)[C@H]6O[C@@H]6O[C@H](CO)[C@H](O)[C@H](O)[C@H]6O)[C@@](C)(C=O)C5CC[C@@]4(C)[C@]2(C)C[C@H]3O)O[C@@H]1C (stereo partly drawn),0.893%,,,-0.326% [at 11.2 µM],-1.8% [at 11.2 µM],
O=C(CSc1nc2ccccc2c(=O)n1-c1ccccc1)Nc1ccc2c(c1)CCC2,5.67%,inactive,inactive,,,
COc1c(O)cc2c(c1O)C(=O)O[C@H](C)[C@H]2O,-14.5%,inactive,inactive,,,
C[C@@H]1CC[C@]2(C(=O)O)CC[C@]3(C)C(=CCC4[C@]5(C)C(CC[C@]43C)C(C)(C)[C@@H](O)[C@H](O)[C@@H]5O)C2[C@]1(C)O (stereo partly drawn),-4.46%,inactive,inactive,,,
C=C(C)C1CCC2(C(=O)O)CCC3(C(=O)O)C(CCC4C5(C)CCC(O)C(C)(C(=O)O)C5CCC43C)C12 (stereo not drawn),-3.82%,inactive,inactive,,,
CC1CCN(C(=O)CC#N)CC1N(C)c1ncnc2[nH]ccc12 (stereo not drawn),1.79%,inactive,inactive,,,
COc1cc(O)c2c(c1Cl)CC(C)OC2=O (stereo not drawn),7.14%,inactive,inactive,,,
C/C=C(\C)C(=O)OC[C@H]1O[C@H](O[C@H]2O[C@H](CO)[C@@H](O)[C@H](O)[C@H]2O[C@@H]2O[C@H](CO)[C@@H](O)[C@H](O)[C@H]2O)[C@H](O[C@@H]2O[C@H](CO)[C@@H](O)[C@H](O)[C@H]2O)[C@@H](O)[C@@H]1O,-3.82%,inactive,inactive,,,
O=C(O[C@H]1[C@@H]2C=CO[C@@H](O[C@@H]3O[C@H](CO)[C@@H](O)[C@H](O)[C@H]3O)[C@@H]2[C@@]2(CO)O[C@@H]12)c1ccccc1,10.7%,inactive,inactive,,,
CC(C)C(C)C(O)C1CC23CC(=O)C4(O)C(=C2CCC3C1C)C=CC1(O)CC(O)CCC14C (stereo not drawn),15.3%,inactive,inactive,,,
CC(C)c1noc(C2CCN(c3ncnc(Nc4ccc(S(C)(=O)=O)cc4F)c3[N+](=O)[O-])CC2)n1,21%,inactive,inactive,,,
O=C(O)Cc1cn([C@@H]2OC[C@@H](O[C@@H]3O[C@H](CO)[C@@H](O)[C@H](O)[C@H]3O)[C@H](O)[C@H]2O[C@@H]2O[C@H](CO)[C@@H](O)[C@H](O)[C@H]2O)c2ccccc12,-7.63%,inactive,inactive,,,
COc1ccc2nccc(C(=O)CC[C@@H]3CCN(CC#Cc4cc(F)cc(F)c4F)C[C@@H]3C(=O)O)c2c1,7.64%,inactive,inactive,,,
C[C@@H]1C[C@H]2[C@@H]3CCC4=CC(=O)C=C[C@]4(C)[C@@]3(F)[C@@H](O)C[C@]2(C)[C@@]1(O)C(=O)COP(=O)(O)O,-5.67%,inactive,inactive,,,
CC1CCCCCCCc2cc(O)cc(O)c2C(=O)O1 (stereo not drawn),-3.57%,inactive,inactive,,,
CC(C)=CCC/C(C)=C/CO[C@@H]1O[C@H](CO)[C@@H](OC(=O)/C=C/c2ccc(O)cc2)[C@H](O[C@@H]2O[C@@H](C)[C@H](O)[C@@H](O)[C@H]2O)[C@H]1O,19.6%,inactive,inactive,,,
CC1(C)CC2C(O)c3cocc3CC(C)(O)C2C1 (stereo not drawn),-8.04%,inactive,inactive,,,
CC1CCC2(C)C(CC(O)C(O)C23CO3)C1(C)CCC1=CC(=O)OC1O (stereo not drawn),-12.2%,inactive,inactive,,,
COc1c2c(c(C)c3c1C(=O)OC3)OC1(C)CC(O)C34OC(O)(CCC3(C)C1C2)OC4(C)C (stereo not drawn),-6.87%,inactive,inactive,,,
CC/C=C/CC1=C(CCCCCCCC(=O)O)CCC1=O,-17.9%,inactive,inactive,,,

Compound,activation [1],Potency [2],Potency [3],"activity change, negative = inhibition [2]","activity change, negative = inhibition [3]",Potency [1]
C/C=C/C1OC2=C(C(=O)OC2(C)O)C(O)C1O (stereo not drawn),28.2%,inactive,inactive,,,
O=C(/C=C/c1ccc(O)cc1)O[C@@H]1C[C@@](O)(C(=O)O)C[C@@H](O)[C@@H]1O,3.82%,inactive,inactive,,,
Cc1cccc(/C=N/Nc2cc(N3CCOCC3)n3nc(-c4ccncc4)cc3n2)c1,,inactive,inactive,,,19 µM (active)
C[N+]1(C)[C@@H]2C[C@@H](OC(=O)C(O)(c3cccs3)c3cccs3)C[C@H]1[C@@H]1O[C@@H]12,8.63%,inactive,inactive,,,
Cc1nc2sc(C(=O)NCc3ccncc3)c(N)c2c(C)c1Cl,11%,inactive,inactive,,,
COC(=O)c1ccnc(-c2cc(C(=O)NCCc3ccccc3)ccn2)c1,3.67%,inactive,inactive,,,
CCC(C)/C=C(C)/C=C/C1=CC2=C(Cl)C(=O)C(C)(OC(C)=O)C(=O)C2=CN1C(CCCN=C(N)N)C(=O)O (stereo not drawn),16%,inactive,inactive,,,
Cc1nc(C#Cc2ccnc(Cl)c2)c(C)n1-c1ccc(OC(F)(F)F)cc1,-7.16%,inactive,inactive,,,
CC1CCC2(NC1)OC1C(O)C3C4CCC5CC(O[C@@H]6O[C@H](CO)[C@@H](O)[C@H](O)[C@H]6O[C@@H]6O[C@@H](C)[C@H](O)[C@@H](O)[C@H]6O)CCC5(C)C4CCC3(C)C1C2C (stereo partly drawn),-15.3%,inactive,inactive,,,
COc1nc2sc(C(=O)NC3CC3)c(N)c2c(C)c1Cl,-6.33%,inactive,inactive,,,
Cc1sc(C)c(C(=O)NC2(c3ccc(C(=O)O)cc3)CC2)c1Cc1ccc(C(F)(F)F)cc1,-4.77%,inactive,inactive,,,
COC(=O)CC(O)CC(O)/C=C/c1c(C)ccc2c1C(O)CC(C)C2 (stereo not drawn),-14.5%,inactive,inactive,,,
NC1CCC(Nc2cc(-c3cccc(NCc4cccc(F)c4)n3)c(Cl)cn2)CC1 (stereo not drawn),,inactive,inactive,,,1.51 µM (active)
CC/C=C/C=C/C1(C)OC(CC(CO)OC)=CC1=O (stereo not drawn),1.79%,inactive,inactive,,,
[N-]=[N+]=N[C@]1(CO)O[C@@H](n2ccc(=O)[nH]c2=O)[C@@H](O)[C@@H]1O,7%,inactive,inactive,,,
CC(=O)OC[C@]12[C@H](OC(C)=O)[C@H](OC(=O)c3ccccc3)[C@@H]3[C@@H](OC(C)=O)[C@]1(OC3(C)C)[C@H](C)C[C@H](OC(=O)c1ccccc1)[C@@H]2OC(=O)c1ccccc1,-31.3%,inactive,inactive,,,
C/C=C(\C)C(=O)O[C@@H](C)[C@H]1CC[C@]2(O)C3CCC4C[C@@H](OC5CC(OC)C(OC6CC(OC)C(OC7CC(OC)C(OC8OC(C)C(OC9OC(CO)C(O)C(O)C9O)C(OC)C8O)C(C)O7)C(C)O6)C(C)O5)CC[C@]4(C)C3[C@H](O)[C@@H](O)[C@]12C (stereo partly drawn),8.04%,,,4.67% [at 11.2 µM],-5.31% [at 11.2 µM],
C[C@H]1[C@@H](O)[C@H](O)C2[C@]3(C)C([C@@H](O)[C@H]4OC(=O)[C@@H]1[C@@]24C)[C@](C)(O)C=C[C@H]3O[C@@H]1O[C@H](CO)[C@@H](O)[C@H](O)[C@H]1O (stereo partly drawn),0.893%,inactive,inactive,,,
C/C(=C\CO[C@@H]1O[C@H](CO[C@H]2OC[C@](O)(CO)[C@H]2O)[C@@H](O)[C@H](O)[C@H]1O)C(C)(C)O,-5.34%,inactive,inactive,,,
C=C(C)C(=O)O[C@H]1C[C@@](C)(OC(C)=O)[C@@]2(O)CC[C@@](C)(O)[C@H](OC(C)=O)[C@@]23OC(=O)C(COC)=C13,-9.16%,inactive,inactive,,,
C[C@]12CCC[C@](C)(C(=O)O)C1CCC13C=C(CO)C(CCC12)C3 (stereo partly drawn),-24.4%,inactive,inactive,,,
C[C@@H]1O[C@@H](O[C@H]2[C@H](O)[C@@H](O)[C@H](OC[C@H]3O[C@@H](OC(=O)[C@]45CCC(C)(C)C[C@H]4C4=CCC6[C@@]7(C)C[C@@H](O)[C@H](O)[C@@](C)(CO)C7[C@H](O)C[C@@]6(C)[C@]4(C)CC5)[C@H](O)[C@@H](O)[C@@H]3O)O[C@@H]2CO)[C@H](O)[C@H](O)[C@H]1O (stereo partly drawn),16%,inactive,inactive,,,
CC(C)=CC[C@H]1O[C@]2(O)C([C@H]3CCC4[C@@]5(C)CC[C@H](O[C@@H]6O[C@H](CO)[C@H](O)[C@H](O[C@@H]7O[C@H](CO)[C@@H](O)[C@H](O)[C@H]7O)[C@H]6O[C@@H]6O[C@@H](C)[C@H](O)[C@@H](O)[C@H]6O)C(C)(C)C5CC[C@@]4(C)[C@]3(C)[C@H]2O)[C@@]1(C)O (stereo partly drawn),17.6%,inactive,inactive,,,
